In the library only some 2.3% were active in any assay of this set; here they are far more common.
Tau fibril ThT – blocks human tau fibril formation measured by thioflavin T; recombinant tau K18 P301L, heparin-induced fibrillization, ThT fluorescence; 2.1% of 270,000 active; AID 1460; Potency, µM (titrated, usually from 57.4 µM), inactives show top-dose activity, negative = inhibition, hits mostly inhibitors; further: potency means the concentration at half of the fitted maximal effect; nearly all actives have a fitted effect of over 55% in size
Target sequence (P10636 561-689 P618L limits assumed): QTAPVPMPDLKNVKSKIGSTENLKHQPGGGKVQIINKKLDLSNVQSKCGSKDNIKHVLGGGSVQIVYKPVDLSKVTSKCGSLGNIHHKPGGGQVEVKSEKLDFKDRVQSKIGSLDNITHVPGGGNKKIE
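Aggregation was driven by heparin (20 uM final) acting on recombinant tau […] bearing P301L in 100 mM sodium acetate pH 7; fibrils were detected with Thioflavin T.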
FBPA coupling cs – counter-screen for Giardia aldolase inhibitors: coupling enzyme system; coupling enzyme system counterscreen, AmpLite Red fluorescence; activity change, negative = inhibition, % at 58.2 µM, hits read low; 0.67% of 290,000 active; in the data active means activity change below about -30%
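Compounds tested against the coupling enzymes alone at 57.5 uM final; readout was AmpLite Red fluorescence (525/598 nm) after 20 min at RT.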
USP1-UAF1 inh – inhibitors of human USP1/UAF1 deubiquitinase; O94782; recombinant USP1/UAF1, Ub-Rhodamine cleavage fluorescence; Potency, µM (highest dose often 57.1 µM), for inactives: at the highest dose activity change, negative = inhibition, actives largely listed as inhibitors; 0.23% of 390,000 active; AID 743255; further: potency means the concentration at half of the fitted maximal effect; nearly all actives have a fitted effect of over 60% in size
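Step one: compound is pinned into 1nM USP1/UAF1 in HEPES pH 7.8 buffer with TCEP. Step two: 15 min room-temperature incubation. Step three: Ub-Rho (150nM final) starts cleavage, tracked by fluorescence over six one-minute reads.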
Tau fluor cs – counter-screen for tau fibril formation inhibitors. 0.93% of 280,000 active. Potency, µM (doses to about 57.7 µM), without a hit: top-dose activity change, negative = decrease. tau K18 P301L Alexa594 fluorescence, heparin fibrillization; further: potency means the concentration at half of the fitted maximal effect; nearly all actives have a fitted effect of over 55% in size
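Human K18 P301L tau (15 uM unlabeled plus 0.24 uM Alexa 594-labeled, final) in 100 mM sodium acetate pH 7 was mixed with compound and 20 uM heparin and incubated 6 hr at 37 C.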
Tau FP inhib – blocks human tau fibril formation measured by polarization; AID 1468; 0.39% of 280,000 active; Potency, µM (doses to about 57.7 µM), inactives show at the highest dose activity, negative = inhibition, most hits filed as inhibitors; K18 P301L tau heparin fibrillization, Alexa594 FP, 6 h; further: potency means the concentration at half of the fitted maximal effect; nearly all actives have a fitted effect of over 55% in size
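Heparin (20 uM) drove fibril formation of recombinant tau K18 P301L, 15 uM unlabeled with 0.24 uM Alexa 594 label, for 6 hr at 37 C in 100 mM sodium acetate pH 7. Fluorescence polarization (555/632 nm) read 1 hr after 30 uM ThT.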
Active calls of the source: *; ? = inconclusive; . = no result given; [ ] = dose if it differs, or a comment. Unless noted, the call rests on the fitted dose curve; in most records, active means well fitted curve in the direction sought with a large enough effect; inconclusive means small, poorly fitted or top-dose-only effect, or another doubt; inactive means no such curve, though single readings can be large; an effect the other way counts as inactive or inconclusive. On the % scale 0 is the no-effect control and ±100 the full control effect.

SMILES	Tau fibril ThT	FBPA coupling cs	USP1-UAF1 inh	Tau fluor cs	Tau FP inhib
COc1cc2[nH]c(=O)n(Cc3ccc(C(=O)NCc4ccccc4)cc3)c(=O)c2cc1OC	-3%	.	-13%	?	?
C(=N\Nc1nc(-c2ccccc2)cs1)/c1cccs1	14µM*	3	1%	13µM*[quencher]	8%
CCCC(=O)OCCNc1cc(Sc2nccn2C)c2nonc2c1[N+](=O)[O-]	7.1µM*	-8	-10%	?	?
CCOC(=O)c1c(NC(=O)c2cc(=O)c3c(C)cc(C)cc3o2)sc2c1CCC2	-8%	.	-23%	-2%	0%
Cc1ccc(S(=O)(=O)n2nc(-c3ccco3)nc2NCc2ccc(N(C)C)cc2)cc1	-12%	.	-18%	?	10%
CCCOc1ccc(CN(C(=O)c2nc(SC(C)C)ncc2Cl)C2CCS(=O)(=O)C2)cc1 (configuration not stated)	-2%	.	-28%	-12%	7%
CSCC[C@H](NC(=O)[C@@H]1CCCN1C(=O)CNC(=O)[C@H](CCCCN)NC(=O)[C@H](Cc1cnc[nH]1)NC(=O)[C@H](CO)NC(=O)[C@H](CC(C)C)NC(=O)[C@H](CCCN=C(N)N)NC(=O)[C@@H]1CCCN1C(=O)[C@H](CCCN=C(N)N)NC(=O)[C@@H]1CCC(=O)N1)C(=O)N1CCC[C@H]1C(=O)N[C@@H](Cc1ccccc1)C(=O)O	.	-4	.	.	.
Cc1[nH]c2ccccc2c1C(O)c1ccncc1 (configuration not stated)	-3%	0	-21%	2%	-9%
CCCCN(C)CC(O)Cn1cc(/C=C/C(=O)c2ccc(OC)c(OC)c2)c2ccccc21 (configuration not stated)	?	.	?	?	2%
CCC(C)C(=O)Nc1nc(C)c(-c2csc(Nc3ccc(Cl)cc3)n2)s1 (configuration not stated)	?	-1	-22%	14µM*[quencher]	15%
CCOC(=O)N=Nc1c2ccccc2c2nc3no[nH]c3nc12	?	-51*	?	-24%	?
COc1ccc(C(Nc2ccccn2)c2ccc3ccc(C)nc3c2O)cc1C (configuration not stated)	16µM*	.	-25%	-19%	3%
CC(=O)c1ccc(NC(=O)Nc2ccc([N+](=O)[O-])cc2)cc1	?	0	-14%	?	?
Cc1cc(C)n(-c2nc(Nc3ccccc3)nc(-n3nc(C)cc3C)n2)n1	-11%	1	-18%	-5%	-2%
O=C(Nc1cc(Sc2ccccn2)cc([N+](=O)[O-])c1)c1ccc(Cl)cc1	-14%	-2	-3%	10µM*[quencher]	-9%
Cc1ccc(NC(=O)CSc2nc(=O)n(CCN3CCOCC3)c3c2CCC3)cc1Cl	-8%	.	-20%	-11%	-6%
CNc1nc(-c2c[nH]c3ccccc23)cs1	25µM*	-5	-15%	28µM*[quencher]	?
O=C1N=C(c2ccccc2)S/C1=C\c1cccs1	7.9µM*	1	-27%	?	?
O=C(CN1c2ccccc2Sc2ccccc21)NNC(=O)Nc1ccc(Cl)c(Cl)c1	?	0	-24%	5µM*[quencher]	?
C/C(=N\NC(=O)c1ccccc1F)c1ccc2c(c1)Nc1ccccc1S2	2µM*	3	78%	3.5µM*[quencher]	?
Cc1ccc(-c2[nH]nc3c2C(c2cccnc2)C(C#N)=C(N)O3)cc1 (configuration not stated)	-14%	-42*	-7%	-16%	0%
C[C@]12C[C@@](C)(C=C1/C=C/c1ccccc1)C(=O)C[C@H]2c1ccccc1	1%	3	.	-5%	-1%
COc1ccc(-c2cn[nH]c2-c2ccc(OCc3ccccc3)cc2O)cc1OC	-3%	3	-12%	3.2µM*[quencher]	?
Cc1ccc(S(=O)(=O)NC(=O)Nc2ccc(N(C)C)cc2)cc1	.	.	18µM*	.	.
CC(=O)N1CCN(C2=Nc3cccc4cccc2c34)CC1	?	-47*	-23%	3%	2%
CN1CCc2cc3c(c4c2[C@H]1[C@H](O)c1ccccc1-4)OCO3	?	-32*	?	-17%	-2%
CNc1cc([N+](=O)[O-])ccc1N/C=C/C(=O)c1cccs1	16µM*	-1	-8%	?	10%
Cc1cccc(C)c1N=C1NN=C(c2ccccc2F)CS1	?	0	-18%	-18%	8%
Cc1ccc2nc(CSc3nnc(NC(=O)C(C)C)s3)cc(=O)n2c1	-3%	.	-8%	1%	-2%
